Compounds with a hit are over-represented: about 19% of the library has one in this group of screens.
Pf growth 48h: P. falciparum growth inhibition at 48 hours (one generation); P. falciparum luciferase growth in erythrocytes, 48 h; 5.9% of 310,000 active; Potency, µM (doses to about 28.7 µM), without a hit: top-dose activity change, negative = inhibition, usual class: inhibitors; also: potency is read from the fitted curve at half-maximal effect; % is scaled to controls: 0 for no effect and ±100 for the full control effect
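Firefly luciferase activity from engineered P. falciparum reports growth; inhibitors lower the luminescent signal. Cultures contained 2% hematocrit erythrocytes at 0.1% final parasitemia.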
MARV entry inh: inhibitors of Marburg virus binding or cell entry; Marburg virus pseudotyped entry inhibition, cell reporter; Potency, µM (top dose mostly 37.8 µM), without a hit: at the top dose activity change, negative = inhibition, usual class: inhibitors; 1.8% of 300,000 active; AID 540276; calls by dose curve; tested in HEK293 cells; also: potency is read from the fitted curve at half-maximal effect; % is scaled to controls: 0 for no effect and ±100 for the full control effect
Shiga inhibitor: blocks Shiga toxin action in Vero cells. AID 2315. 9.2% of 290,000 active. Vero cells, Shiga toxin protein synthesis inhibition reporter. inhibition, % at 38.7 µM; in the data active = inhibition mostly above about 28%, no sharp cut-off; inactive = mostly below about 43%; also: 0% is about no effect
Lassa entry inh: Lassa virus entry inhibition. Lassa virus pseudotype entry inhibition, cell reporter. Potency, µM (highest dose often 37.9 µM), without a hit: at the highest dose activity change, negative = inhibition, hits mostly inhibitors. 1.2% of 300,000 active; calls by dose curve; tested in HEK293 cells; also: potency is read from the fitted curve at half-maximal effect; % is scaled to controls: 0 for no effect and ±100 for the full control effect; nearly all actives have a fitted effect of over 50% in size
Pf growth 96h: inhibits malaria parasite growth, 96 h. P. falciparum luciferase reporter growth, 96 h. Potency, µM (doses to about 28.7 µM), inactives show at the highest dose activity change, negative = inhibition, hits mostly inhibitors. 6.9% of 320,000 active. AID 504834; also: potency is read from the fitted curve at half-maximal effect; % is scaled to controls: 0 for no effect and ±100 for the full control effect
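Infected RBCs, 2% Hct / 0.05% parasitemia final; luciferase-reporter P. falciparum; cpd 96 h, 37 C, 5% CO2; luciferase detection reagent; luminescence.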
Cycloheximide cs: counter-screen hit for Shiga toxin inhibitors, cycloheximide. cell reporter, cycloheximide protein synthesis inhibition counterscreen. max response, %. AID 2314. 12% of 300,000 active; in the data active = max response mostly above about 13%, no sharp cut-off; inactive = mostly below about 14%; also: read at 38.3 µM for the half of the compounds with a filed dose; 0% is about no effect
* marks the source's active call; other numbers are inactive results; i = inactive; ? = inconclusive; · = not tested or not shown; [ ] = another dose, or the depositor's remark. Unless noted, calls follow the shape of the dose curve; as a rule, active = well fitted inhibition curve with a large enough effect; inconclusive = small, poorly fitted or top-dose-only effect, or another doubt; inactive = no such curve, though single readings can be large or run the other way.

SMILES	Pf growth 48h	MARV entry inh	Shiga inhibitor	Lassa entry inh	Pf growth 96h	Cycloheximide cs
CCn1c(C)c(C(C)=O)c(N2CCN(c3ccc(OC)cc3)CC2)nc1=S	1%	-16%	8	-5%	i[5.75 µM]	-1
CCCc1nn(C)c2c(=O)[nH]c(-c3cc(S(=O)(=O)Nc4ccc(NC(C)=O)cc4)ccc3OCC)nc12	9.3µM*	·	-19	·	12µM*	-2
Oc1ccc(Cl)cc1/C=C/c1ccc2cccc(O)c2n1	?	?	61*	-16%[46.1 µM]	-5%	29*
CCn1cnc2cc(NC(=O)c3ccc(C)cc3)ccc21	229%	·	49*	·	75%	44*
COc1cccc(CNC(=O)C2Cc3cc(S(=O)(=O)N4CCCCCC4)ccc3N2C(C)=O)c1 (stereo not drawn)	·	·	·	13%[46.1 µM]	·	·
FC(F)(F)Oc1ccc(NC(=S)Nc2ccc(OC(F)(F)F)cc2)cc1	?	·	16	·	?	5
COc1cccc(/C=N/Nc2ncnc(N)c2[N+](=O)[O-])c1OC	175%	?	73*	8.2µM*	·	35*
COc1ccc(-c2nnc(SCc3csc(N)n3)n2C)cc1	?	10%	-17	-1%	?	-4
C/C(=N/NC(=O)CN1CCN(Cc2ccccc2)CC1)c1ccc([N+](=O)[O-])cc1	-8%	?	-12	?	-25%	-2
Cc1cc(C)nc(SCCS(=O)(=O)Cc2ccccc2)n1	15%	-16%	-14	13%	-17%	-5
CCNC(=O)C/C(C)=N/NC(=O)C(=O)Nc1ccc(CC)cc1	70%	·	37	·	0%	26*
O=C1C2C(c3ccccc3)C=CC(c3ccccc3)C2C(=O)N1c1ccccn1 (stereo not drawn)	33%	21%	-7	0%	1.3µM*	2
CCN(CC)C(=O)[C@]1(c2ccccc2)C[C@@H]1CN	·	-7%	8	·	·	10
Clc1ccc(CO/N=C(\Cn2ccnc2)c2ccc(Cl)cc2Cl)c(Cl)c1	4.3µM*	·	·	·	1.9µM*	·
CC(=O)c1nnn(-c2ccc(F)cc2F)c1C	34%	1%[46.1 µM]	4	2%[46.1 µM]	46%	-1
COc1cc(/C=C/C(=O)c2c(O)cc(C)oc2=O)cc(OC)c1O	·	-20%	-4	0%	-14%	1
Cc1ccc(C2=N/C(=C\N3CCCCC3)C(=O)O2)cc1	·	?	143*	-4%	?	73*
CC(C)(CCC(=S)N1CCOCC1)C1CCCCC1	74%	4%[46.1 µM]	24	-2%[46.1 µM]	8%	25*
Cn1c(=O)[nH]c(=O)c2c1nc(N1CCCCC1)n2CCCSc1nnnn1-c1ccccc1	?	-7%	-7	-11%	?	0
CC(C)(C)OC(=O)N1CCC[C@H]1C(=O)N/N=C/c1ccc2nccnc2c1	?	?	-4	12%	-31%	17
COc1ccccc1N1CCN(C(=O)c2cc(-c3ccc(F)cc3)[nH]c2C)CC1	13µM*	·	-4	·	-4%	7
OCCCNC(=S)Nc1ccc(Nc2ccccc2)cc1	11%	?	18	?	17%	1
Cc1cccc(NC(=O)c2ccc(C(=O)Nc3cccc(C)c3)nc2)c1	7%	?	64*	?	-14%	23
O=C(Nc1ccc(S(=O)(=O)N2CCCCC2)cc1)c1ccc(F)cc1	-11%	?	19	?	-7%	-2
COc1cc(OC)c(Nc2cc(C)nc3nc(C)nn23)cc1Cl	?	-2%	-5	·	-6%	-1
Cc1cc(C)c(-n2c(C)cc(/C=C3/NC(=O)NC3=O)c2C)c(C)c1	?	?	-15	-26%	5.9µM*	-3
CSc1ccc(CCNC(=O)C(C)n2nc(C)c3c(C)n(-c4ccccc4)nc3c2=O)cc1 (stereo not drawn)	·	·	·	-8%[46.1 µM]	·	·
Cc1cc(C)c2sc(NC(=O)C3CC3)nc2c1	47%	·	42*	·	65%	27*
CN1CCC(=O)N([C@H](CSc2ccc(Br)cc2)c2ccccc2)CC1	35%	·	64*	·	39%	25*
CS(=O)(=O)N(Cc1ccc(Cl)cc1)c1ccc(C(=O)NCCC2=CCCCC2)cc1	·	-5%	-8	?	17%	-2

Source: PubChem
